Reference: PubChem BioAssay AID1626 (SRMLSC, 2009)
In all, about 220,000 compounds went through this assay and about 2,000 (0.91%) were called active. Not shown: some 2% with an inconclusive outcome. No stated cut-off is given here; in the data, inconclusive means inhibition above about 80% without an active follow-up result; inactive means below that; test concentration not stated here. Only a sample is shown. Measured potencies and affinities stand elsewhere.

Test: M. tuberculosis H37Rv growth inhibitors, H37Rv strain (AID 1626);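 further: bacteria incubated seven days before Alamar blue readout; 0% = bacteria only wells and 100% = bacteria with antibiotic wells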
Conditions: stronger effect = higher value, concentration not given here

Row | SMILES | inhibition
1 | CCOc1ccc(/C=C/C2=NNC(=O)CC2)cc1 | -3.64% (inactive)
2 | CCCCn1c(N2CCC(Cc3ccccc3)CC2)nc2c1c(=O)[nH]c(=O)n2C | 46.5% (inactive)
3 | CCCn1c(N2CCC(Cc3ccccc3)CC2)nc2c1c(=O)[nH]c(=O)n2C | 12.4% (inactive)
4 | Oc1c(Br)cc(Cl)cc1C=Nc1ccc(N2CCOCC2)cc1 | 7.51% (inactive)
5 | O=S(=O)(CCn1cccc1)CCn1cccc1 | 8.4% (inactive)
6 | COc1cc(/C=N/NC(=O)c2c(-c3ccccc3)noc2C)cc(OC)c1OC | -3.6% (inactive)
7 | COc1ccc(CNC(=O)COC(=O)CCc2nc3ccccc3c(=O)[nH]2)cc1 | 5.36% (inactive)
8 | CN1C[C@@H]2C(c3ccccc3)C3(c4cccnc4)CC2(C3)[C@H]1c1ccccc1 (stereo partly drawn) | 1.01% (inactive)
9 | c1ccc(C2[C@H]3CN(CC4CCCCC4)[C@H](c4ccccc4)C34CC2(c2ccccc2)C4)cc1 (stereo partly drawn) | 6.4% (inactive)
10 | FC(F)(F)c1ccc(CN2C[C@@H]3C(c4ccc(C(F)(F)F)cc4)C4(c5cccnc5)CC3(C4)[C@H]2c2ccccc2)cc1 (stereo partly drawn) | 9.04% (inactive)
11 | CN1C[C@@H]2C(c3ccc(C(F)(F)F)cc3)C3(c4ccccc4)CC2(C3)[C@H]1c1ccccc1 (stereo partly drawn) | 2.02% (inactive)
12 | FC(F)(F)c1ccc(C2[C@H]3CN(CC4CCCCC4)[C@H](c4ccccc4)C34CC2(c2cccnc2)C4)cc1 (stereo partly drawn) | 19.8% (inactive)
13 | FC(F)(F)c1ccc(CN2C[C@@H]3C(c4ccc(Cl)nc4)C4(c5ccccc5)CC3(C4)[C@H]2c2ccccc2)cc1 (stereo partly drawn) | 7.77% (inactive)
14 | CCOC(=O)Cn1nc(C)n(-c2ccc(C(C)C)cc2)c1=O | 1.38% (inactive)
15 | CCCc1nc2c(sc3nc4c(cc32)COC(C)(C)C4)c(=O)n1CCN(C)C | -6.58% (inactive)
16 | Cc1ccccc1Nc1c(-c2ccc(N3CCOCC3)cc2)nc2cnccn12 | -3.6% (inactive)
17 | CC(C)C[C@H](CO)Nc1nc(Nc2cccc(Cl)c2)c2ncn(C(C)C)c2n1 | 28.8% (inactive)
18 | CC[C@H](CO)Nc1nc(Nc2cccc(Cl)c2)c2ncn(C(C)C)c2n1 | 15.3% (inactive)
19 | CCN(CC)S(=O)(=O)c1cccc(C(=O)N[C@H](C(=O)NCc2ccc(Cl)cc2)C(C)C)c1 | 6.08% (inactive)
20 | COc1cc(C(=O)NCC(C)C)c([N+](=O)[O-])cc1OC | 3.27% (inactive)
21 | CCCCOc1ccc(Br)cc1CSC(=N)N | 2.99% (inactive)
22 | CCCOc1ccc(Br)cc1CSC(=N)N | -1.31% (inactive)
23 | CCCCC(=O)Nc1nnc(C2=COCCO2)o1 | 2.42% (inactive)
24 | CCCC(=O)Nc1nnc(-c2ccc3c(c2)OCCO3)o1 | 57.4% (inactive)
25 | O=C(Nc1nnc(C2=COCCO2)o1)c1ccc(S(=O)(=O)N2CCCCC2)cc1 | 78.6% (inactive)

Row | SMILES | inhibition
26 | O=C(NCc1ccccc1)c1ccc2c(c1)OCCO2 | -7.22% (inactive)
27 | CC(=O)Nc1nnc(C2=COCCO2)o1 | 0.04% (inactive)
28 | N#CCCN(CCC#N)S(=O)(=O)c1ccc(C(=O)Nc2nnc(C3=COCCO3)o2)cc1 | -6.19% (inactive)
29 | O=C(Nc1nnc(C2=COCCO2)o1)c1ccc(S(=O)(=O)N2CCCC2)cc1 | -3.71% (inactive)
30 | O=C(Nc1nnc(C2=COCCO2)o1)c1ccc(S(=O)(=O)N2CCOCC2)cc1 | 7.6% (inactive)
31 | Cc1ccc(/C=N/NC(=O)c2cccnc2)s1 | -7.82% (inactive)
32 | O=C(Nc1ccc(F)cc1)c1ccc(S(=O)(=O)N2CCOCC2)o1 | -14.1% (inactive)
33 | COC(C[C@@H](O)C[C@@H](O)COCc1ccccc1)OC | -11.1% (inactive)
34 | Cn1c(SCC(=O)N2CCCc3ccccc32)nc2cccnc21 | 4.22% (inactive)
35 | O=C(Nc1nnc(-c2cccnc2)s1)c1cccs1 | -11.7% (inactive)
36 | CC(C)(Oc1ccc(Cl)cc1)C(=O)OCn1nnc2ccccc2c1=O | 62.5% (inactive)
37 | COc1ccc(-n2c(C)cc(C(=O)CCl)c2C)cc1 | -6.35% (inactive)
38 | CC(=O)c1c(C(C)=O)c(C)n(-c2cccc([N+](=O)[O-])c2)c1C | -7.09% (inactive)
39 | Cc1cc(C)c(S(=O)(=O)N(C)CC(=O)NCc2ccccn2)c(C)c1 | -8.63% (inactive)
40 | CCn1ccnc1CN(C)Cc1cn(C)nc1-c1ccccc1F | -1.63% (inactive)
41 | COc1cccc(/C=N/n2c(SC)nnc2-c2ccccc2)c1OC | -6.45% (inactive)
42 | Cc1ccc(CN(C(=O)Cc2cccs2)C(C(=O)NC2CCCC2)c2ccncc2)cc1 (stereo not drawn) | 7.49% (inactive)
43 | O=C(Nc1ccc(S(=O)(=O)Nc2ccc(Cl)cc2)cc1)C1CCCO1 (stereo not drawn) | 5.71% (inactive)
44 | O=C(NCc1ccc(Cl)cc1)c1ccc(CNc2c(N3CCOCC3)c(=O)c2=O)cc1 | 87.6% (inactive)
45 | CC(=O)c1ccc(NC(=O)c2ccc(CNc3c(N4CCCC4)c(=O)c3=O)cc2)cc1 | 2.39% (inactive)
46 | Cc1cc(C)cc(NC(=O)c2ccc(CNc3c(N4CCOCC4)c(=O)c3=O)cc2)c1 | 12.3% (inactive)
47 | O=C(NCc1ccc(Cl)cc1)c1ccc(CNc2c(N3CCCC3)c(=O)c2=O)cc1 | 4.26% (inactive)
48 | COc1cc2c(cc1NC(=O)CSc1nnc(Cc3cccs3)n1Cc1ccco1)oc1ccccc12 | 7.99% (inactive)
49 | CC(C)c1ccc(NC(=O)Cn2cccc2C2=NC(c3ccccc3)CO2)cc1 (stereo not drawn) | -2.83% (inactive)
50 | COc1ccc(C(CCN)Cc2ccccc2)cc1 (stereo not drawn) | 1.28% (inactive)

Row | SMILES | inhibition
51 | O=S1(=O)CCN(OCc2ccc(F)cc2Cl)CC1 | -5.47% (inactive)
52 | CCOc1cc(C)nc(Oc2ccc(=O)[nH]n2)n1 | -1.8% (inactive)
53 | Cc1ccc(-c2csc(=Nc3cccnc3)n2CCCN2CCCC2=O)cc1C | 8.37% (inactive)
54 | Cc1ccc(C)c2c1[nH]c1ccccc12 | -8.26% (inactive)
55 | c1ccc2c(c1)[nH]c1cnccc12 | -1.77% (inactive)
56 | CC(C)CCNC1=CC(=O)CC(c2ccccc2)C1 (stereo not drawn) | -3.24% (inactive)
57 | CNCCOc1ccccc1OC(C)C | 4.14% (inactive)
58 | O=C(O)c1ccc(C(=O)O)c(C(=O)c2ccccc2)c1 | 4.19% (inactive)
59 | Cc1nn(Cc2ccc(F)cc2Cl)c(C)c1[N+](=O)[O-] | 5.81% (inactive)
60 | Cn1c(-c2sc(=S)n(-c3ccccc3)c2N)nc2ccccc21 | -12.8% (inactive)
61 | N#Cc1c(N)n(CCc2ccc(F)cc2)c2nc3ccccc3nc12 | 7.97% (inactive)
62 | CCOc1ccc(-n2c(N)c(-c3nc4ccccc4n3C)c3nc4ccccc4nc32)cc1 | 70.5% (inactive)
63 | Cc1nc2ccccc2n1CCc1ccccc1 | -7.4% (inactive)
64 | CCN(CC)C(=O)C1=C(C)NC(=O)NC1c1ccccc1F (stereo not drawn) | -2.9% (inactive)
65 | COc1ccc(NC(=O)C(C)N2c3cccc4cccc(c34)S2(=O)=O)cc1OC (stereo not drawn) | -6.4% (inactive)
66 | CCC(=O)NC(=S)Nc1cccc(NC(=O)c2ccccc2Cl)c1 | 8.67% (inactive)
67 | N#C/C(=C\c1ccc(C(=O)O)cc1)S(=O)(=O)c1cc(Br)ccc1Br | 17% (inactive)
68 | CCn1c(SCC(=O)O)nnc1-c1cccnc1 | -5.44% (inactive)
69 | CC1CN(c2ncnc3c2c(-c2ccccc2)cn3-c2ccc(F)cc2)CC(C)O1 (stereo not drawn) | 8.16% (inactive)
70 | CN1Cc2c(N3CCOCC3)nc3sc(C(=O)c4ccccc4)c(N)c3c2CC1(C)C | 8.23% (inactive)
71 | CCOC(=O)c1sc2nc(N3CCOCC3)c3c(c2c1N)CC(C)(C)N(C)C3 | -3.62% (inactive)
72 | Cc1ccccc1OCCNc1cc(N2CCN(CCO)CC2)ccc1[N+](=O)[O-] | 27.5% (inactive)
73 | O=C(NCc1ccccc1)c1nc2c(nnn2Cc2cccc(Cl)c2)c(=O)[nH]1 | -4.36% (inactive)
74 | COC(=O)C1CCN(C(=O)c2sc3nc(-c4ccc(F)cc4)cn3c2C)CC1 | 6.16% (inactive)
75 | CCCC(=Nc1ccccc1OC)C1=C(O)CC(c2ccccc2)CC1=O (stereo not drawn) | 2.17% (inactive)

Row | SMILES | inhibition
76 | CCC(=Nc1ccccc1OC)C1=C(O)CC(c2ccccc2)CC1=O (stereo not drawn) | 6.17% (inactive)
77 | CN(CC(=O)Nc1ccc(S(=O)(=O)N2CCCC2)cc1)CC(=O)Nc1cccc(F)c1 | 2.32% (inactive)
78 | O=C1CC(c2cccs2)Cc2nc(NCC3CCCO3)ncc21 (stereo not drawn) | -8.23% (inactive)
79 | Cc1nc2ccccc2c(=O)n1NC(=O)/C=C/c1ccccc1Cl | -8.45% (inactive)
80 | CCn1c(COc2cccc3ccccc23)nnc1SCC(N)=O | -13.4% (inactive)
81 | COc1cccc(OCc2nnc(SCC(=O)OC3CCCCC3)n2C)c1 | 6.41% (inactive)
82 | O=C(O)CSc1nnc(COc2cccc3ccccc23)n1Cc1ccccc1 | -1.72% (inactive)
83 | Cn1c(COc2ccccc2)nnc1SCC(=O)NNC(=O)C1CCCCC1 | -10.3% (inactive)
84 | COc1cccc(C(c2nnnn2CS(=O)(=O)c2ccc(C)cc2)N2CCN(C)CC2)c1OC (stereo not drawn) | -6.9% (inactive)
85 | CN1CCN(CC#CC(C)(O)C2CC3C=CC2C3)CC1 (stereo not drawn) | 8.02% (inactive)
86 | CCN(c1ccccc1)S(=O)(=O)c1ccc(Cl)c(C(=O)OCC(=O)NC(=O)C(C)C)c1 | -9.03% (inactive)
87 | Cc1ccc(OC(=O)c2ccc3snnc3c2)cc1 | 68.6% (inactive)
88 | CC(C)(C)c1ccc(OC(=O)c2ccc3nsnc3c2)cc1 | 29.5% (inactive)
89 | COc1ccc2[nH]c(=O)c(CN(C(=O)c3cccnc3)c3ccccc3C)cc2c1 | -2.62% (inactive)
90 | O=C(Nc1ccc(NC(=O)c2ccccn2)cc1)C(=O)Nc1ccc2c(c1)OCCO2 | 1.18% (inactive)
91 | Cc1ccccc1NC(=O)CSc1nc2c(c(-c3ccco3)c1C#N)CCCC2 | -3.31% (inactive)
92 | N#Cc1c(SCC(=O)O)nc(-c2ccccc2)c2c1CCCC2 | -9.5% (inactive)
93 | COC(=O)CSc1nc(-c2ccc(C)cc2)c2c(c1C#N)CCCC2 | 72.2% (inactive)
94 | COC(=O)CSc1nc2c(c(-c3ccc(O)cc3)c1C#N)CCCC2 | -6.65% (inactive)
95 | CCSc1nc2c(c(-c3ccc(C)o3)c1C#N)CCCC2 | 2.67% (inactive)
96 | Cc1ccc(-c2c(C#N)c(N)nc3c2CCCC3)o1 | -11.1% (inactive)
97 | COc1cccc(NC(=O)CSc2nc3c(c(-c4ccco4)c2C#N)CCCC3)c1 | -2.62% (inactive)
98 | COc1ccc(-c2c(C#N)c(SCC(N)=O)nc3c2CCCC3)cc1 | 2.47% (inactive)
